Test results reported in PubChem BioAssay (Tox21).
Results filed as inconclusive are left out. The source made the active and inactive calls. Unless noted, calls follow the shape of the dose curve; as a rule, active = well fitted curve in the direction sought with a large enough effect in the repeat runs; inconclusive = weak or mixed curves; inactive = no such curve, though single readings can be large; an effect the other way counts as inactive or inconclusive.

Columns and labels:
[1] = qHTS assay to identify small molecule antagonists of the vitamin D receptor (VDR) signaling pathway - cell viability counter screen (AID 743225); also: nearly all actives have a fitted effect of over 50% in size
In short: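 Read-out: CellTiter-Glo luminescence measured 30 min after reagent addition at room temperature. Cells were VDR-bla HEK 293T exposed 16 h at 37C, 5% CO2, to compound with 3 nM final calcitriol agonist.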

[2] = qHTS assay to identify small molecule agonists of the NFkB signaling pathway - cell viability counter screen (AID 1159515; calls by dose curve; also: series mostly up to about 61 µM; nearly all actives have a fitted effect of over 55% in size)
In short: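 5 hr compound treatment of NFkB-bla ME-180 cells (2,000/well, seeded overnight beforehand), followed by reporter substrate for 1.5 hr. CellTiter-Glo added afterward; luminescence after 30 min RT.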

[3] = qHTS assay to identify small molecule agonists of the endoplasmic reticulum stress response signaling pathway (AID 1159516; active = well fitted activation curve with a large enough effect in the signal ratio in the repeat runs, not every such curve was filed as active; the % refers to the signal ratio)
In short: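 Reporter HeLa cells (ESRE-beta-lactamase) underwent 5 hr compound incubation at 37 C and 5% CO2 in quantitative HTS format. Detection followed 2 hr of FRET substrate loading at room temperature.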

[4] = qHTS assay to identify small molecule agonists of the endoplasmic reticulum stress response signaling pathway - cell viability counter screen (AID 1159517; calls by dose curve;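 also: HeLa cells carrying an ER stress response element beta-lactamase reporter; series mostly up to about 61 µM; nearly all actives have a fitted effect of over 50% in size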)
In short: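 HeLa cells carrying an ESRE-driven beta-lactamase reporter receive compound for 5 hr at 37 C. Cell viability is then gauged with CellTiter-Glo by luminescence, 30 min at room temperature.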

[5] = qHTS assay to identify small molecule antagonists of the retinoid-related orphan receptor gamma (ROR-gamma) signaling pathway - cell viability counter screen (AID 1159520); also: nearly all actives have a fitted effect of over 50% in size
In short: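 Cytotoxicity was read from cellular ATP (CellTiter-Glo luminescence) after 16 hr at 37 C with 1 uM doxycycline induction. The inducer was added 2 hr after compound transfer to Tet-on ROR gamma CHO cells.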

[6] = target: Nuclear receptor ROR-gamma (Homo sapiens) (UniProt P51449); test: qHTS assay to identify small molecule antagonists of the retinoid-related orphan receptor gamma (ROR-gamma) signaling pathway (AID 1159521;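 also: CHO cells with doxycycline inducible ROR-gamma driving an RORE luciferase reporter; top concentration of the series differs between compounds; nearly all actives have a fitted effect of over 50% in size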)
In short: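 CHO Tet-on RORγ, RORE-luc reporter. Cpd 2 h pre-incubation, then dox hyclate 1 uM final, 16 h, 37 C/5% CO2. ONE-Glo luminescence; decrease = antagonist.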

[7] = qHTS assay to identify small molecule agonists of the AP-1 signaling pathway - cell viability counter screen (AID 1159525; calls by dose curve; also: nearly all actives have a fitted effect of over 55% in size)
In short: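 Luminescent ATP readout (Cell Titer Glo, 30 min RT), normalised to DMSO and tetra n-octyl ammonium bromide controls. Cells were ME-180 AP-1-bla in 0.5% dialyzed FBS Opti-MEM, with a 5 h, 37 °C compound exposure.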

[8] = qHTS assay to identify small molecule agonists of the AP-1 signaling pathway (AID 1159526; calls by dose curve)
[9] = target: Retinoic acid receptor RXR-alpha (Homo sapiens) (UniProt P19793); test: qHTS assay to identify small molecule agonists of the RXR signaling pathway (AID 1159527; calls by dose curve; also: nearly all actives have a fitted effect of over 35% in size)
In short: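 Read-out: beta-lactamase FRET ratio (405 nm excitation, 460 and 530 nm emission) after 2 hr substrate loading at room temperature. Cells were RXR-alpha-UAS-bla HEK 293T treated with compounds for 16 hr in 2% charcoal-stripped FBS medium.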

[10] = qHTS assay to identify small molecule agonists of the RXR signaling pathway - cell viability counter screen (AID 1159529)
In short: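 HEK 293T RXRa-bla cells, 2% CS-FBS; 5 h settle; cpd 16 h 37 C, 5% CO2; CellTiter-Glo 30 min RT, luminescence. Tetraoctyl ammonium bromide as positive control.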

[11] = qHTS assay to identify small molecule antagonists of the retinoid acid receptor (RAR) signaling pathway - cell viability counter screen (AID 1159551); also: nearly all actives have a fitted effect of over 35% in size
In short: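 Seed C3RL4 cells; next day add compound, then retinol to 1 uM final; incubate 6 h at 37 C; add CellTiter-Glo; read luminescence after 30 min at RT.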

[12] = qHTS assay to identify small molecule antagonists of the retinoic acid receptor (RAR) signaling pathway (AID 1159552; also: nearly all actives have a fitted effect of over 50% in size)
In short: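 Cells of the C3RL4 line were seeded, incubated overnight, then dosed with compounds in DMSO followed immediately by retinol (1 uM final). Six hours later luciferase detection reagent went in; signal was measured after 30 min at RT.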

[13] = qHTS assay to identify small molecule agonists of the retinoic acid receptor (RAR) signaling pathway (AID 1159553)
In short: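 Activation of retinol signaling was monitored via a RARE luciferase reporter in C3RL4 cells. After 6 hr compound treatment at 37 C, detection reagent was added for 30 min at room temperature before luminescence reading.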

[14] = qHTS assay to identify small molecule antagonists of the estrogen related receptor (ERR) signaling pathway from Tox21 library - cell viability counter screen (AID 1224834); also: nearly all actives have a fitted effect of over 30% in size
In short: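 CellTiter-Fluor fluorescence measured; ERR cells; 17.5 h compound incubation at 37 C; 30 min reagent step.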

[15] = target: Luciferin 4-monooxygenase (Photinus pyralis) (UniProt P08659); test: qHTS assay to identify small molecule inhibitors of firefly luciferase (AID 1224835); also: series mostly up to about 120 µM; nearly all actives have a fitted effect of over 25% in size
In short: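 Inhibition of purified Photinus luciferase is measured by luminescence. Substrate levels (D-luciferin, ATP) sit at their KM values. Each compound is tested in a concentration series.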

[16] = qHTS assay to identify small molecule agonists of the constitutive androstane receptor (CAR) signaling pathway - cell viability counter screen (AID 1224836); also: series mostly up to about 92 µM; nearly all actives have a fitted effect of over 45% in size
In short: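 HepG2-CYP2B6-hCAR, 2500 cells/well, 4 h pre-incubation; cpd 15 conc + PK11195 0.75 uM final; 23 h, 37 C/5% CO2; CellTiter-Fluor, fluorescence.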

[17] = qHTS assay to identify small molecule antagonists of the constitutive androstane receptor (CAR) signaling pathway - cell viability counter screen (AID 1224837); also: series mostly up to about 92 µM; nearly all actives have a fitted effect of over 45% in size
In short: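 Using CellTiter-Fluor, viability is scored in HepG2 cells stably carrying hCAR and a 2.2kb CYP2B6 reporter after 23 hr compound exposure across 15 concentrations, with CITCO present at 50 nM.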

[18] = qHTS assay to identify small molecule antagonists of the estrogen related receptor signaling pathway with the pleiotropic PPARgamma coactivator (PGC) from Tox21 10K library - cell viability counter screen (AID 1224840; active = well fitted cell-killing curve with a large enough effect in the repeat runs, not every such curve was filed as active; also: nearly all actives have a fitted effect of over 40% in size)
In short: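 Here the PGC/ERR cells serve as a cytotoxicity control: they are exposed to compounds for 17.5 hours at 37 C, and live-cell signal is quantified using CellTiter-Fluor fluorescence.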

[19] = target: Nuclear receptor subfamily 1 group I member 3 (Homo sapiens) (UniProt Q14994); test: qHTS assay to identify small molecule agonists of the constitutive androstane receptor (CAR) signaling pathway (AID 1224839);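 also: HepG2 cells stably carrying human CAR and a CYP2B6 luciferase reporter; series mostly up to about 92 µM; nearly all actives have a fitted effect of over 15% in size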
In short: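 HepG2-CYP2B6-hCAR cells, 2500/well, 4 h pre-incubation; compounds 15 conc.; PK11195 0.75 uM final; 24 h, 37 C/5% CO2; ONE-Glo luciferase read.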

Measured: Potency

Chain of Nuclear receptor subfamily 1 group I member 3 (Homo sapiens) (Q14994 whole entry, looked up): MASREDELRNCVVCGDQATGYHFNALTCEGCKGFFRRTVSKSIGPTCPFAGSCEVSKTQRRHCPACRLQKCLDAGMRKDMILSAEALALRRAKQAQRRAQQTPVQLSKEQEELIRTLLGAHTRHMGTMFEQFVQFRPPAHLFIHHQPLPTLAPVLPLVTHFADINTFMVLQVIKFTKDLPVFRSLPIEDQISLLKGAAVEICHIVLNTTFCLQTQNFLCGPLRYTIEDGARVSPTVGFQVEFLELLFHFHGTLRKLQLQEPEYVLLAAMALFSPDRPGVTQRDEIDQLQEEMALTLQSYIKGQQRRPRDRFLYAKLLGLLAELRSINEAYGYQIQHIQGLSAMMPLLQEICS
Chain of Retinoic acid receptor RXR-alpha (Homo sapiens) (P19793 whole entry, looked up): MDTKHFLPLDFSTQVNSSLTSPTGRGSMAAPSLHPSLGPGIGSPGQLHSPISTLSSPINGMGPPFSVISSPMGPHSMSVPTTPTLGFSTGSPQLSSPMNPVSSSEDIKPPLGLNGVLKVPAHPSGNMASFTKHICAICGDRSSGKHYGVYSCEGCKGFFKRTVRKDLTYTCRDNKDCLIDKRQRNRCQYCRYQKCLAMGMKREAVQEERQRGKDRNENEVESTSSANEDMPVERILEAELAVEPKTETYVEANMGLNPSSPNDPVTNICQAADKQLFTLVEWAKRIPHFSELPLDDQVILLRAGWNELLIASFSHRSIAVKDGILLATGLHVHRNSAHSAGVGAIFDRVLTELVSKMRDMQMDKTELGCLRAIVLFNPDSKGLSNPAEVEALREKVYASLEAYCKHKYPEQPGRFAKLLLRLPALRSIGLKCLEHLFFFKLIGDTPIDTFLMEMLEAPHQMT
Chain of Luciferin 4-monooxygenase (Photinus pyralis) (P08659 whole entry, looked up): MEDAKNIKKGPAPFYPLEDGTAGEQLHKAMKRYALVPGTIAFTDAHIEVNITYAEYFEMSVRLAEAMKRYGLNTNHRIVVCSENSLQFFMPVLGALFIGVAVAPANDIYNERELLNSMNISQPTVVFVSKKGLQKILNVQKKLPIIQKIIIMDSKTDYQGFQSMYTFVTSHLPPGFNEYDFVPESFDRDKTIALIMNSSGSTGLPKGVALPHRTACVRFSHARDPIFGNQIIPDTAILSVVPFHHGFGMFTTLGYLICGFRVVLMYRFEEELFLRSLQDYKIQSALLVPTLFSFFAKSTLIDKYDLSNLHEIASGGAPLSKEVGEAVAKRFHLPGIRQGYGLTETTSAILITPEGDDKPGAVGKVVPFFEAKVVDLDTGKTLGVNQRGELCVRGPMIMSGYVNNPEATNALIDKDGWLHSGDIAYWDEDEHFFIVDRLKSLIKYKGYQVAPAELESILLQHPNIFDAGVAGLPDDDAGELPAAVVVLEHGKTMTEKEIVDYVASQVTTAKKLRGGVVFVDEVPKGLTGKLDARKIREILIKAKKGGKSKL

C=C(C)C(=O)OCCCC
not listed: [19]
inactive: all other assays above

CCCCC(CC)COC(=O)CC#N (stereo not drawn)
not listed: [19]
inactive: all other assays above

CN(C)CCc1c[nH]c2ccc(CS(=O)(=O)N3CCCC3)cc12
not listed: [18]
inactive: all other assays above

CCCCCCCCCCCCCC(=O)OCC
inactive: all assays above

CNC(=O)c1c(I)c(NC(C)=O)c(I)c(C(=O)O)c1I
not listed: [19]
inactive: all other assays above

CCCCC(CC)CCC(CC(C)C)OS(=O)(=O)O (stereo not drawn)
inactive: all assays above

CCCCCCCCCCCCCCBr
not listed: [19]
inactive: all other assays above

CC(O)C(CO)C(C)O (stereo not drawn)
not listed: [19]
inactive: all other assays above

COc1ccccc1N1CCN(CC(O)COc2cc(OC)c(OC)c(OC)c2)CC1 (stereo not drawn)
inactive: all assays above

CC(C)CC(O)Cc1ccccc1 (stereo not drawn)
not listed: [1]
inactive: all other assays above

CC(=O)/C=C/C=C1/C2CCC(C2)C1(C)C (stereo not drawn)
not listed: [19]
inactive: all other assays above

CCCCN1C(=O)c2ccccc2C1=O
not listed: [18]
inactive: all other assays above

COC(=O)c1ccc(C(=O)O)cc1
not listed: [19]
inactive: all other assays above

CC(CC(=O)Cl)CC(C)(C)C (stereo not drawn)
not listed: [19]
inactive: all other assays above

O=C1CCCc2c(O)cccc21
not listed: [18]
inactive: all other assays above
